# From PubChem BioAssay
# pS6 MEF inh = reduces mTORC1 signaling in Tsc2 and p53 null MEF cells | actives 0.78% (n = 44,000) | AID 493208 | Tsc2-/- p53-/- MEF, phospho-rpS6 immunofluorescence/PI, 24 h | Potency, µM (titrated, usually from 38.3 µM), for the others: at the top dose activity change, negative = inhibition, hits mostly inhibitors;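 also: potency is read from the fitted curve at half-maximal effect; plate controls were DMSO for no effect and rapamycin for full effect; nearly all actives have a fitted effect of over 50% in size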
#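 Tsc2-/-, p53-/- MEFs (empty-vector stable line) in DMEM + 10% FBS were treated with compounds 24 h at 37 degree Celsius, fixed, and immunostained for phospho-rpS6 (Alexa-488) with propidium iodide counterstain. Laser-scanning cytometry gave % positive cells, normalized against 7.5 nM rapamycin and DMSO.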
# p53null 39C kill = kills p53 null cells at the nonpermissive temperature. H1299 p53-null (neo) cells, 39C, ATPlite viability, 24 h. Potency, µM (titrated, usually from 46.1 µM), inactives show top-dose activity, negative = cell killing, most hits filed as cytotoxic. actives 0.97% (n = 55,000);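 also: potency is read from the fitted curve at half-maximal effect; 0% = DMSO only and -100% = full killing by 100 µM tamoxifen; nearly all actives have a fitted effect of over 50% in size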
#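 Concentration-response (up to 46 uM) was run for 24 h at the nonpermissive 39C on H1299-p53A138V or H1299-neo cells. ATP content was measured with ATPlite luminescence. AC50 values were Hill-modeled after normalizing between DMSO and 100 uM tamoxifen killing.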
# GALC G270D up = galactocerebrosidase G270D activity enhancement, cell-based; Potency, µM (highest dose often 57.5 µM), actives largely listed as activators; actives 0.1% (n = 45,000); 145M-Twi-hGALC-G270D cells (Twitcher mouse brain line with human GALC G270D), HMU-beta-Gal fluorescence, 48 h; P54803; also: potency is read from the fitted curve at half-maximal effect; 0% is about no effect; nearly all actives have a fitted effect of over 65% in size
#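 Fluorogenic HMU-b-Gal hydrolysis (0.1 mM final, pH 5.2 citrate-phosphate with 1 mg/mL sodium taurocholate; carbonate stop buffer) measures mutant GALC activity after compound treatment of live 145M-Twi Twitcher brain cells stably carrying human GALC-G270D, with wild-type GALC line alongside; activation sought.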
# S16 F2sN tox = cytotoxicity in S16 Pmp22-F2sN Schwann cells | S16 Pmp22-F2sN Schwann cells viability, CellTiter-Glo, 24 h | Potency, µM (top dose mostly 57.5 µM), for inactives: at the highest dose activity change, negative = cytotoxicity, most hits filed as cytotoxic | actives 0.48% (n = 43,000) | AID 1508642; also: potency is read from the fitted curve at half-maximal effect; % is scaled to controls: 0 for no effect and ±100 for the full control effect; nearly all actives have a fitted effect of over 65% in size
#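 Viability was measured by CellTiter-Glo luminescence (15 min, room temperature). This followed 24 h at 37 °C of compound exposure (23 nL pin transfer) in S16 Pmp22-F2sN Schwann cells, 500-1,000 per well.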
# PMP22 txn = PMP22 gene transcription modulation. actives 2% (n = 43,000). S16 Pmp22-F2sN Schwann cells, FLuc/NLuc coincidence luminescence, 24 h. AID 1508649. Potency, µM (highest dose often 57.5 µM), for inactives: at the highest dose activity change, negative = inhibition, usual class: inhibitors; active = clear falling dose curves in both reporters; inconclusive = both reporters move, but less clearly or upward; inactive = either reporter flat; the % is the NLuc reporter signal; also: potency is read from the fitted curve at half-maximal effect; % is scaled to controls: 0 for no effect and ±100 for the full control effect
#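 Schwann cells carrying the coincidence reporter were exposed to library compounds for 24 h at 37C, then lysed and read for FLuc and, after quenching, NLuc luminescence on a CCD imager.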
# p53null 32C tox = selectivity test: cytotoxicity in p53 null cells, permissive temperature. AID 903. Potency, µM (doses to about 46.1 µM), for the others: at the top dose activity change, negative = cytotoxicity, usual class: cytotoxic. H1299-neo p53 null cells, ATP luminescence, 24 h, 32C. actives 0.62% (n = 55,000);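 also: potency is read from the fitted curve at half-maximal effect; 0% = DMSO only and -100% = full killing by 100 µM tamoxifen; nearly all actives have a fitted effect of over 55% in size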
#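 ATP-content luminescence in p53-null H1299-neo cells after 24 h compound exposure (up to 46 uM) at 32C permissive temperature; 0% and 100% killing set by DMSO and 100 uM tamoxifen; Hill-equation AC50.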
# NLuc sat counter = counter-screen for PMP22 expression modulators: NanoLuc inhibition, saturating substrate | Potency, µM (series often up to 57.5 µM), for inactives: at the highest dose activity change, negative = inhibition, usual class: inhibitors | Secreted NLuc enzyme (filtered S16 cell medium), Nano-Glo luminescence | actives 4% (n = 690) | shares compounds with PMP22 txn; also: potency is read from the fitted curve at half-maximal effect; % is scaled to controls: 0 for no effect and ±100 for the full control effect
# NLuc Km ctr = counter-screen for PMP22 expression modulators: NanoLuc inhibition at Km; shares compounds with PMP22 txn; Potency, µM (series often up to 57.5 µM), inactives show at the highest dose activity change, negative = inhibition, actives largely listed as inhibitors; actives 5% (n = 690); secreted NLuc enzyme, coelenterazine luminescence, Km conditions; also: potency is read from the fitted curve at half-maximal effect; % is scaled to controls: 0 for no effect and ±100 for the full control effect
# FLuc ctr PMP22 = counter-screen for PMP22 expression modulators: firefly luciferase inhibition; shares compounds with PMP22 txn; purified P. pyralis FLuc, luminescence, 10 min; Potency, µM (highest dose often 57.5 µM), for the others: top-dose activity, negative = inhibition, most hits filed as inhibitors; 690 tested, under 10 active; AID 1508640; also: % of control where 0% means no effect
# Target sequence (P08659 whole entry, looked up): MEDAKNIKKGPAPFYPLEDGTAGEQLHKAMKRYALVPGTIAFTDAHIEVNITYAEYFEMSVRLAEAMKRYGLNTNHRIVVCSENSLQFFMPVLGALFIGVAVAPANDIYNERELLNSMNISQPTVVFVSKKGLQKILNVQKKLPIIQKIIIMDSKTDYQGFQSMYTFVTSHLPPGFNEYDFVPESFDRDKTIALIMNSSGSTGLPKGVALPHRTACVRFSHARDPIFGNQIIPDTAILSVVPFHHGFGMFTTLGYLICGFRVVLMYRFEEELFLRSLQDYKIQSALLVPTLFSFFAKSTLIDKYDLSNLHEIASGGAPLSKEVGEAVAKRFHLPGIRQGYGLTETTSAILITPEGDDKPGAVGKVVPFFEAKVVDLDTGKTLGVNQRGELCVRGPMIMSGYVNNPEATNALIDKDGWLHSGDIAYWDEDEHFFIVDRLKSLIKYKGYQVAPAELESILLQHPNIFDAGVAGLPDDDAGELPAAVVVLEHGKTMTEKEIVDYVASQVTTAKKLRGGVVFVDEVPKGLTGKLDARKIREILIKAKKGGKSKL
# S16 F2sN tox cnf = confirmation of cytotoxicity in S16 Pmp22-F2sN Schwann cells (luciferase reporters placed in the Pmp22 gene) | AID 1508641 | shares compounds with PMP22 txn | S16 Schwann cells viability, CellTiter-Glo ATP luminescence, 24 h | Potency, µM (series often up to 57.5 µM), without a hit: at the top dose activity change, negative = viability loss, actives largely listed as cytotoxic | actives 7% (n = 690); also: potency is read from the fitted curve at half-maximal effect; % is scaled to controls: 0 for no effect and ±100 for the full control effect
# PMP22 txn conf = confirmation of modulators of PMP22 gene transcription in S16 cells. shares compounds with PMP22 txn. S16 Schwann cells Pmp22-F2sN, dual luciferase, 24 h. Potency, µM (top dose mostly 57.5 µM), for the others: at the top dose activity change, negative = inhibition, most hits filed as inhibitors. actives 22% (n = 690). AID 1508646; active = clear falling dose curves in both reporters; inconclusive = both reporters move, but less clearly or upward; inactive = either reporter flat; the % is the FLuc reporter signal; also: potency is read from the fitted curve at half-maximal effect
# PMP22 prot conf = confirmation of modulators of rat PMP22 protein expression; S16 Schwann cells Pmp22-HiBiT, luminescence, 48 h; Potency, µM (titrated, usually from 27.9 µM), inactives show top-dose activity change, negative = inhibition, most hits filed as inhibitors; 95 tested, under 10 active; shares compounds with PMP22 txn
# Target sequence (P25094 whole entry, looked up): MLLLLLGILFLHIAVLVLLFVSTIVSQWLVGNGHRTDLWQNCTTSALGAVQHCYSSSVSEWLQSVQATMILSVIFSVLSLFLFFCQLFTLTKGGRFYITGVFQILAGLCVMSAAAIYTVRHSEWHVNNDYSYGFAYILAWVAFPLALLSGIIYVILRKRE
# * hit, by the source's call; i = inactive; ? = inconclusive; · = no result given. Most compounds without a hit are left out; they make up all but 3% or so of the library. Unless noted, calls follow the shape of the dose curve; as a rule, active = well fitted curve in the direction sought with a large enough effect; inconclusive = small, poorly fitted or top-dose-only effect, or another doubt; inactive = no such curve, though single readings can be large; an effect the other way counts as inactive or inconclusive.
SMILES,pS6 MEF inh,p53null 39C kill,GALC G270D up,S16 F2sN tox,PMP22 txn,p53null 32C tox,NLuc sat counter,NLuc Km ctr,FLuc ctr PMP22,S16 F2sN tox cnf,PMP22 txn conf,others
Cc1ccc(NS(=O)(=O)c2ccc3[nH]c4c(c3c2)CCCC4)cc1N(C)C,-17%,-16%,i,?,17µM*,17%,2%,-20%,1%,7%,?,
Cc1ccc(/C=C/c2onc(C)c2S(=O)(=O)N2CCC(C(=O)NCC(C)c3ccccc3)CC2)cc1 (stereo not drawn),2%,8%,i,27%,13µM*,-2%,-3%,-1%,7%,2%,?,
COc1ccc(CCNc2nc(-c3ccc(C)cc3)cc(C(F)F)n2)cc1OC,2%,-9%,i,15%,-12%,-3%,·,·,·,·,·,
COc1cccc(CNC(=O)c2cc3c(=O)n(C)c4ccccc4c3n2C)c1,2%,-26%,i,14%,13µM*,-4%,-9%,-2%,5%,-14%,?,
Cc1nn2c(=O)cc(COC(=O)c3ccc(NC(=O)COc4ccccc4F)cc3)nc2s1,0%,4%,i,3%,?,-1%,·,·,·,·,·,
Cc1ccc(S(=O)(=O)C(CNS(=O)(=O)c2cc(F)ccc2F)c2cccs2)cc1 (stereo not drawn),0%,?,i,20µM*,?,5%,·,·,·,·,·,
COc1ccc2sc(N(Cc3cccnc3)C(=O)CCc3ccccc3)nc2c1,-2%,20%,i,?,?,13%,·,·,·,·,·,
CCc1c(C)sc2c1CCN(C(=O)Nc1cc(OC)c(OC)c(OC)c1)C2c1ccccc1 (stereo not drawn),12%,18%,i,-19%,-26%,-3%,·,·,·,·,·,
Cc1ccccc1NC(=O)c1ccc(F)c(S(=O)(=O)N2CCc3ccccc3C2)c1,13%,-1%,i,8%,12%,-4%,·,·,·,·,·,
CCc1ccc(NC(=O)CC2C(=O)OCCN2CC)cc1 (stereo not drawn),?,·,i,?,15µM*,·,-17%,-17%,-19%,-27%,?,
CCC(C)NC(=O)CSc1c2c(nc3cc(Cl)ccc13)CCCC2 (stereo not drawn),-3%,-30%,i,4%,12µM*,2%,?,?,5%,7%,?,
Clc1ccc(CCNc2nc3ccccc3c3nc(-c4ccccc4)nn23)cc1,0%,1%,i,0%,-11%,-7%,·,·,·,·,·,
CCOC(=O)c1c(C)oc2ccc(N(C(=O)c3ccncc3)S(=O)(=O)c3ccc(F)cc3)cc12,6%,31%,i,-12%,?,27%,·,·,·,·,·,
O=C(CCS(=O)(=O)c1nc(-c2cccs2)cc(C(F)(F)F)n1)Nc1ccc(OC(F)(F)F)cc1,-17%,?,i,?,?,17%,-3%,?,2%,?,9.1µM*,PMP22 prot conf=?
Cn1c(=O)c2c(-c3ccccc3)n3c4ccccc4nc(-c4ccccc4)c3c2n(C)c1=O,-1%,-9%,i,-12%,?,1%,·,·,·,·,·,
CCOCCCNC(=O)c1ccc(-n2c(-c3ccccc3)cc3c2CCC(C)C3)cc1 (stereo not drawn),?,?,i,-3%,18µM*,-14%,-7%,0%,-8%,4%,?,PMP22 prot conf=5%
O=C(CSc1nnc(-c2ccc(Br)cc2)n1-c1ccccc1)c1ccccc1,2%,11%,i,-5%,?,-10%,·,·,·,·,·,
CCCOc1ccc(NC(=O)CC2C(=O)N(c3ccc(C)cc3)C(=O)N2CCc2ccncc2)cc1 (stereo not drawn),-10%,2%,·,·,·,-1%,·,·,·,·,·,
Cc1c(Cl)cccc1NCC(=O)Nc1ccc(Cl)cc1F,·,-3%,·,·,·,·,·,·,·,·,·,
COC(=O)c1ccccc1NC(=O)CCS(=O)(=O)c1nc(-c2ccc3c(c2)OCO3)cc(C(F)(F)F)n1,-15%,?,i,-6%,14µM*,-21%,-19%,-2%,6%,-24%,19µM*,
O=S(=O)(c1ccc(Cl)cc1)N1CCC(c2ccncc2)CC1,-1%,9%,i,11%,5%,-2%,·,·,·,·,·,
Cc1ccc(-n2nc3c(N4CCC(C(=O)NCCC(C)C)CC4)nnc(C)c3c2C)cc1,-2%,?,i,-27%,6.2µM*,26%,-9%,-3%,1%,-7%,?,
O=C(Cn1c(-c2cccs2)cc2ccccc21)NCCCN1CCN(c2ccc(F)cc2)CC1,?,4%,i,-10%,10µM*,-8%,-10%,-3%,5%,?,?,PMP22 prot conf=?
